The campaign covered roughly 320,000 compounds. About 2,100 (0.66%) were called active. Not shown: some 53% with an inconclusive outcome. This is one part of a sample in which actives are shown more often than they occur. Calls follow the shape of the dose curve; as a rule, active = well fitted inhibition curve with a large enough effect in the signal ratio, with a control signal flat (not every such curve was filed as active); inconclusive = small, poorly fitted or top-dose-only effect, or effect the other way, or a change in a side signal; inactive = flat fitted curve, though single readings scatter; the % refers to the signal ratio.
Potency is read from the fitted curve at half-maximal effect.

This assay in a line: qHTS Assay for Lipid Storage Modulators in Drosophila S3 Cells.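 As to cell number change: cells counted by Cell Tracker Red CMTPX staining in the red channel.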 As to lipid storage change, negative = inhibition: % is scaled to controls: 0 for no effect and ±100 for the full control effect. The settings on record: BODIPY lipid droplet fluorescence, 18-24 h, cells fed with added oleic acid; cell number change: measured here: cell count max response; series mostly up to 46.1 µM; lipid storage change, negative = inhibition: at the top concentration. Put shortly: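 Drosophila S3 cells loaded with oleic acid (400 uM, as added) and compounds at several concentrations; lipid droplets imaged by 488-nm laser-scanning cytometry, 500–530 nm intensity and object ratio to cell channel. Percent activity normalized to 20 uM Triacsin C.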
Turning to `CC1CN(C(=O)COC(=O)c2ccc(NC(=O)CC#N)cc2)CC(C)O1` (stereo not given), the “lipid storage change, negative = inhibition” value is 1.66% (inactive) and the cell number change came to -23.4%.

As to `COc1ccc(NS(=O)(=O)c2ccc(C(=O)OC(C)C(=O)N3CCOCC3)cc2)cc1` (stereo not given), the outcome was inactive and the cell number change came out at -5.78%.

In the case of `CC(=O)Nc1ccc(C(=O)OC2CCOC2=O)cc1` (stereo not given), the “lipid storage change, negative = inhibition” value is -5.88% (inactive) and the cell number change is 3.14%.

With `O=[N+]([O-])c1cc(C(F)(F)F)ccc1N1CCC(O)CC1`, the “lipid storage change, negative = inhibition” value was 3.91% (inactive) and the cell number change was determined as 9.29%.

In the case of `C=CCn1c(SC(C)CC)nc(O)cc1=O` (stereo not given), the call was inactive.

Take `Cc1c(N=Cc2cccnc2)c(=O)n(-c2ccccc2)n1C`: the “lipid storage change, negative = inhibition” value is 1.15% (inactive) and the cell number change is 7.08%.

On to `CC(=O)Nc1cc(C(F)(F)F)ccc1N1CCOCC1`, for which the “lipid storage change, negative = inhibition” value was 1.01% (inactive) and the cell number change was determined as 3.32%.

In the case of `CC(C)(C)c1ccc(OCc2nnc(SCC(N)=O)n2N)cc1`, the result was inactive.

On to `Cc1ccc(OCCOCCn2ccnc2)c(Br)c1`, for which the compound was classed as inactive and the cell number change worked out at -17%.

Turning to `COC(=O)CSc1nnc(CNC(=O)c2ccc(S(=O)(=O)N(C)C)cc2)n1C`, the “lipid storage change, negative = inhibition” value was 4.97% (inactive).

As for `O=C(Cn1nnc2ccccc21)OCC(=O)c1ccccc1`, the “lipid storage change, negative = inhibition” value was -10% (inactive) and the cell number change is -10.5%.

In the case of `O=C(Nc1ccccc1)c1cc(S(=O)(=O)N2CCOCC2)cs1`, the result was inactive.

For `COc1ccc(CNS(=O)(=O)c2ccc(-n3cnnn3)c(C)c2)cc1`, the Potency was 18.4 µM (active) and the cell number change was -1.28%.

With `CCCCC(=O)Nc1cccc(-c2nc3ncccc3o2)c1`, the “lipid storage change, negative = inhibition” value is 18.9% (inactive) and the cell number change was 0.0678%.

Regarding `CCCCn1c(=O)[nH]c(=O)c2c1nc(-c1cccc(OC)c1)n2C`, the “lipid storage change, negative = inhibition” value is -6.52% (inactive) and the cell number change is -6.05%.

Regarding `CCOCCCNC(=O)C1CCCN1C(=O)NC1CCCCC1` (stereo not given), the Potency was 20.6 µM (active) and the cell number change amounted to -3.91%.

As to `CCN(C(=O)COC(=O)CCCOc1ccccc1)c1c(N)n(Cc2ccccc2)c(=O)[nH]c1=O`, the “lipid storage change, negative = inhibition” value is -0.952% (inactive) and the cell number change came to -12.5%.

Regarding `CCOC(=O)c1cc(NC(=O)Cc2ccc(S(=O)(=O)N3CCOCC3)s2)cc(C(=O)OCC)c1`, the Potency was 1.16 µM (active) and the cell number change was -15.4%.

As for `CCCc1cc(=O)oc2cc(OCC(=O)N3C[C@H]4C[C@@H](C3)c3cccc(=O)n3C4)c(Cl)cc12`, the “lipid storage change, negative = inhibition” value is -2.74% (inactive) and the cell number change worked out at 3.02%.

Take `O=C1CC(N2CCN(c3ccccc3)CC2)C(=O)N1CCc1ccccc1` (stereo not given): the “lipid storage change, negative = inhibition” value was 11.9% (inactive) and the cell number change was 0.673%.

As to `O=C(Nc1nccs1)c1ccc(-c2ccc(Cl)cc2Cl)o1`, the “lipid storage change, negative = inhibition” value is -9.27% (inactive) and the cell number change was -16.9%.

`NC(=O)CSc1cn(CCNC(=O)c2cccs2)c2ccccc12`: the “lipid storage change, negative = inhibition” value was 11.3% (inactive) and the cell number change came out at 22.5%.

Take `CCOC(=O)Cc1csc(NC(=O)c2ccc(F)cc2)n1`: the “lipid storage change, negative = inhibition” value was 0.5% (inactive) and the cell number change came to 5.42%.

Consider `CCOC(=O)C1=C(C)N=c2s/c(=C\c3ccc(OCC(=O)O)cc3)c(=O)n2C1c1ccccc1` (stereo not given), for which the outcome was inactive.

For `COc1cc2[nH]c(=O)n(Cc3ccc(C(=O)NCC4CCCO4)cc3)c(=O)c2cc1OC` (stereo not given), the “lipid storage change, negative = inhibition” value is 4.38% (inactive) and the cell number change amounted to 12.5%.

Consider `Cn1c(=O)c2cc3c(nc2n(C)c1=O)CC(c1ccccc1)CC3=O` (stereo not given), for which the “lipid storage change, negative = inhibition” value was -3.1% (inactive) and the cell number change is 11.1%.

As to `CC1(C)CCC(C)(C)NC(=S)N1`, the “lipid storage change, negative = inhibition” value is -0.404% (inactive) and the cell number change is -5.67%.

Regarding `Cc1ccc(S(=O)(=O)N(C)C)cc1NC(=O)COC(=O)c1sc2cc(Cl)ccc2c1Cl`, the Potency is 1.46 µM (active) and the cell number change was determined as -27.1%.

Consider `Cc1cccc(-c2ccc3ncnc(NCc4cc(C)cs4)c3c2)c1`, for which the “lipid storage change, negative = inhibition” value was -4.08% (inactive) and the cell number change is 8.79%.

As for `COc1cccc(C(=O)COC(=O)C(C)N2C(=O)c3ccccc3C2=O)c1` (stereo not given), the “lipid storage change, negative = inhibition” value is 2.36% (inactive) and the cell number change turned out to be 8.05%.

`CCC1C(=O)N=C(SCC(=O)Nc2ccccc2)NC1=O` (stereo not given): the “lipid storage change, negative = inhibition” value is 5.42% (inactive) and the cell number change is 7.84%.

Consider `CC(C)N1C(=O)S/C(=C/c2cccnc2)C1=O`, for which the “lipid storage change, negative = inhibition” value is -20.1% (inactive) and the cell number change is 16.4%.

`CCN(CC)c1ccc(/C=N/N2CC(=O)NC2=S)cc1`: the Potency was 0.291 µM (active) and the cell number change stood at -17.5%.

Turning to `Cc1nc(N2CCCCC2)sc1C(=O)c1cccc([N+](=O)[O-])c1`, the “lipid storage change, negative = inhibition” value is -23.7% (inactive) and the cell number change is -2.77%.

On to `COCCN(C(=O)C(=O)NC1CCCC1)C(C(=O)NC1CCCC1)c1ccccc1F` (stereo not given), for which the “lipid storage change, negative = inhibition” value is -0.455% (inactive) and the cell number change is 6.8%.

With `Cc1cc2c(cc(C(=O)OC(C(=O)NC3CCCCC3)C(C)C)n2C)o1` (stereo not given), the Potency is 1.46 µM (active) and the cell number change turned out to be -21.3%.

`CCC(C(=O)NCc1ccc(F)cc1)N(Cc1ccco1)C(=O)c1snc(C(N)=O)c1N` (stereo not given): the “lipid storage change, negative = inhibition” value is 24.7% (inactive) and the cell number change turned out to be -6.14%.

Regarding `O=C(Nc1sc2c(c1C(=O)O)CCCCC2)c1ccccc1F`, the “lipid storage change, negative = inhibition” value is -22.6% (inactive) and the cell number change was -1.56%.

`Cc1c(C(=O)NCc2cccnc2)sc2nc(-c3ccccc3)cn12`: the “lipid storage change, negative = inhibition” value is -2.55% (inactive) and the cell number change was -2.88%.

On to `COC(=O)[C@@H]1C[C@@]2(O)[C@@H](O)[C@@H](O)[C@@H](O)C[C@H]2N1CC(c1ccccc1)c1ccccc1`, for which the “lipid storage change, negative = inhibition” value was -0.438% (inactive).

As for `O=C(c1ccccc1C(=O)N1CCN(c2ccc(F)cc2)CC1)N1CCN(c2ccc(F)cc2)CC1`, the Potency was 2.59 µM (active) and the cell number change is -27%.

Consider `CCn1cc(CN2CCN(Cc3ccc(OC)c(C)c3C)C(CCO)C2)c(C)n1` (stereo not given), for which the “lipid storage change, negative = inhibition” value was 24% (inactive) and the cell number change is 2.86%.

With `Cc1ccc(Cc2cnc(NC(=O)c3cccs3)s2)cc1`, the “lipid storage change, negative = inhibition” value was -11.2% (inactive) and the cell number change was -12.1%.

Turning to `CC(=O)Nc1ccc(S(=O)(=O)Nc2nnc(CC(C)(C)C)s2)cc1`, the “lipid storage change, negative = inhibition” value is -22.2% (inactive) and the cell number change was 0.722%.

`C[C@H](NC(=O)c1nc[nH]c1C(=O)N[C@@H](Cc1ccccc1)C(=O)OC(C)(C)C)C(=O)OC(C)(C)C`: the “lipid storage change, negative = inhibition” value was 16% (inactive) and the cell number change was 1.8%.

With `C=C(C)Cn1c(CCNC(=O)c2ccco2)nc2ccccc21`, the Potency was 0.517 µM (active) and the cell number change is 15.2%.

Take `O=C(NC1CCCC1)C(c1c(F)cccc1Cl)N(C(=O)c1csnn1)C1CC1` (stereo not given): the Potency was 16.4 µM (active) and the cell number change was -12.9%.

Turning to `Cc1cc(C)nc(OC(C(=O)O)C(OCc2ccccc2)(c2ccccc2)c2ccccc2)n1` (stereo not given), the “lipid storage change, negative = inhibition” value is 14.5% (inactive) and the cell number change came to -6.47%.

The values are drawn from PubChem BioAssay AID2685 (National Center for Advancing Translational Sciences (NCATS), 2010).
